PubChem BioAssay AID1445 (SRMLSC, 2008)
About 910 (0.41%) of roughly 220,000 compounds were called active. This is one part of a sample in which actives are shown more often than they occur. Potency and affinity values are given separately. Unmarked numbers belong to inactive results.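 Rule for the calls: active = primary inhibition above the hit cutoff, then over 50% inhibition at one or more dose response concentrations (cut at about 23% in these data, passing the limit was not always enough); inconclusive = conflicting primary data, or primary hits not chosen for dose response; inactive = low primary inhibition, or under 50% at every dose.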 Where a SMILES comes first, the peptide text is derived from it.

These molecules were tested against Aminopeptidase N (Plasmodium falciparum (isolate 3D7)) (UniProt O96935) (assay: P. falciparum M1AAP inhibitors, biochemical, fluorogenic H-Leu-NHMec substrate, 1536-well (AID 1445;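 note: plate controls were DMSO full reaction for no effect and no enzyme background for full effect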)). Conditions: recombinant M1AAP, H-Leu-NHMec fluorogenic kinetic assay; at 30 µM, hits give high values unless noted.
Aminopeptidase N (Plasmodium falciparum (isolate 3D7)), sequence (O96935 whole entry, looked up): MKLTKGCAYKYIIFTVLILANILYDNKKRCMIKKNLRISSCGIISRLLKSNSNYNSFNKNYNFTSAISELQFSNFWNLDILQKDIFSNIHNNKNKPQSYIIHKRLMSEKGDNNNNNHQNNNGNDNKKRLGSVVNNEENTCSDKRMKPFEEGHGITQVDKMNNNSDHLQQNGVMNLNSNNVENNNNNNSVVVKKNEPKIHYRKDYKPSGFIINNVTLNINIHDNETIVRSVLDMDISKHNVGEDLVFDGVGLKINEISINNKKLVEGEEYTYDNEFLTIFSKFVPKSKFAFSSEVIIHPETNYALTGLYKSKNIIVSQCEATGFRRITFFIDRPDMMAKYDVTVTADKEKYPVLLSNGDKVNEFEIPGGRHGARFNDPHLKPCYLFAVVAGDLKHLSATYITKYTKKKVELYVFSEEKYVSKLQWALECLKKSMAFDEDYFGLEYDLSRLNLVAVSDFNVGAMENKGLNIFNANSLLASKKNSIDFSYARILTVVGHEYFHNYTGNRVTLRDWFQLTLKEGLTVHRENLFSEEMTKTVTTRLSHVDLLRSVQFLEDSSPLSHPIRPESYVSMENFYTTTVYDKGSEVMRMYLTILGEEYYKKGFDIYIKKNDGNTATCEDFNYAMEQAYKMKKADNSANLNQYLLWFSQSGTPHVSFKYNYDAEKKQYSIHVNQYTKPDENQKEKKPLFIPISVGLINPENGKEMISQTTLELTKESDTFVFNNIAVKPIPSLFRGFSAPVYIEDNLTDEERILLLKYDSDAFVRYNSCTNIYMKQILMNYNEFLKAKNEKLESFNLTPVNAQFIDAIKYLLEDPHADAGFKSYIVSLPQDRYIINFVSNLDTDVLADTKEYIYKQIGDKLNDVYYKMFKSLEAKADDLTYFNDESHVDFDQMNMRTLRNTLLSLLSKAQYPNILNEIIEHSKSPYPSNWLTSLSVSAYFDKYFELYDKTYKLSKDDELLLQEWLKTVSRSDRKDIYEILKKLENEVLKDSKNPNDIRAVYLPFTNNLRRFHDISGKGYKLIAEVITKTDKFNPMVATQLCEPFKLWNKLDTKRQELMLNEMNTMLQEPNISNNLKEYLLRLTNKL

Compound	inhibition
CC(C)CNc1nc(S(=O)(=O)c2ccccc2)c(Cl)s1	-9.9%
CC(C)COc1ccc(C(=O)OCCN2CCOCC2)cc1	0.38%
Cc1ccc(-c2cn3cccnc3n2)cc1NC(=O)c1c(-c2ccccc2Cl)noc1C	9.6%
COCCn1c(=NC(C)=O)sc2cc([N+](=O)[O-])ccc21	1.15%
O=C(CSc1nnc(CCCN2C(=O)c3cccc4cccc(c34)C2=O)n1-c1ccccc1)NCCCO	13.2%
COc1ccccc1N1CCN(c2ncnc3nc[nH]c23)CC1	3.64%
O=C(NN1C(=O)c2ccccc2NC1c1ccoc1)c1ccc([N+](=O)[O-])cc1 (configuration not stated)	4.32%
CCn1cc(C(=O)O)c(=O)c2cc(F)c(N/N=C/c3ccccc3[N+](=O)[O-])cc21	-4.53%
O=C(Cn1nnc2ccccc21)Nc1ccccc1[N+](=O)[O-]	-1.91%
Cc1ccc2nc(-c3ccc(NC(=O)CSCC(=O)O)cc3)sc2c1	7.29%
COC(=O)CN1C(=O)C2(C(C#N)=C(N)Oc3cc(C)oc(=O)c32)c2ccccc21 (configuration not stated)	1.21%
NC(=O)Cn1nc(C(F)(F)F)c2c1CCCC2	10.1%
Cc1nn(-c2ccccc2)c(C)c1NC(=O)Cc1cccs1	4.27%
N#C/C(=N\Nc1ccccc1)C(=N)N1CCCCC1	-1.69%
COc1ccc(-c2csc(/C(C#N)=C\c3ccc(O)c([N+](=O)[O-])c3)n2)cc1OC	3.12%
O=C(CSc1ncn[nH]1)NN(c1ccccc1)c1ccccc1	0.8%
CCCCN1C(=O)C(O)=C(C(C)=O)C1c1ccccc1[N+](=O)[O-] (configuration not stated)	-0.46%
COc1ccc(NC(=O)CSc2c(C)n[nH]c2C)cc1	0.25%
Oc1ccc(C2C(c3ccccc3)=NN=C(c3ccc(Cl)cc3)N2O)c(O)c1 (configuration not stated)	12.1%
C/C(=N/OCO/N=C(\C)c1ccccc1F)c1ccccc1F	1.08%
Cc1ccccc1NC(=O)c1ccccc1O	12.9%
Cc1ccc(N2C(=O)c3ccccc3C2=O)cc1C	2.18%
COc1ccc(/C=C2\CCCC3C2=NN(C(=O)COC(=O)CNC(=O)c2ccccc2)C3c2ccc(OC)cc2)cc1 (configuration not stated)	2.31%

Compound	inhibition
OC1=C(O)c2nc3ccccc3nc21	-5.83%
CC(=O)Nc1ccc(S(=O)(=O)Oc2ccc(/C=N/N=C3/NC(=O)C(CC(=O)O)S3)cc2)cc1 (configuration not stated)	10.6%
Cc1cc2cc(C(c3nnnn3Cc3ccco3)N3CCc4ccccc4C3)c(=O)[nH]c2cc1C (configuration not stated)	14%
CC1Cc2cc(/C(O)=C3\C(=O)C(=O)N(CCN(C)C)C3c3ccccc3F)ccc2O1 (configuration not stated)	-2.37%
COc1cc(/C=C/C(=O)O)cc(S(=O)(=O)Nc2cccc(SC)c2)c1OC	9.82%
NC(=O)c1cccc(CC(=O)c2ccccc2)c1	8.26%
O=C(NNC(=S)Nc1ccc(F)cc1)C1[C@H]2CCCC[C@@H]12 (some centres not stated)	-16.1%
COc1cc(C(=S)N2CCOCC2)ccc1OC(=O)c1cc([N+](=O)[O-])cc([N+](=O)[O-])c1	4.71%
COc1ccc(/C=C2\SC(=S)N(C(Cc3ccccc3)C(=O)O)C2=O)cc1 (configuration not stated)	4.89%
COc1ccc(C2CC(c3ccc4ccccc4c3)=NN2C(=O)COC(=O)C2CCC(=O)N2)cc1 (configuration not stated)	2.25%
CCOC(=O)c1sc2nc(C(C)C)c3c(c2c1N)CC(C)(C)OC3	22.1%
CNc1oc(-c2cccs2)nc1C#N	13%
O=C(O)CCN1C(=O)/C(=C/c2ccc(-c3nc4ccccc4s3)o2)SC1=S	-3.38%
CCn1c(CCNC(=O)c2ccc(Cl)c(Cl)c2)nnc1SCCOc1ccc(OC)cc1	1.21%
CC1(NC(=S)NCCO)CCS(=O)(=O)C1 (configuration not stated)	6.94%
O=C(N/N=C(\CC(=O)c1cccs1)C(F)(F)F)c1cccnc1	22.1%
COc1ccc(NS(=O)(=O)c2cccc(-c3nnc4n3CCCCC4)c2)cc1	20%
Cn1nnnc1Sc1c(Cl)cccc1[N+](=O)[O-]	-3.63%
CCC(C)(C)NC(=O)C(c1ccc(C)o1)N(C(=O)c1csnn1)c1cccc(F)c1 (configuration not stated)	1.56%
CCC(C)NCCCCOc1cc(C)cc(C(C)C)c1 (configuration not stated)	3.28%
Cn1c(=O)n(-c2cccc(Cl)c2)c(=O)n1C	4.63%
CCc1nnc(NC(=O)CSc2nnc(CNC(=O)c3ccc(OC)c(OC)c3)o2)s1	0.34%
CN(C)S(=O)(=O)c1ccc(C(=O)N2CCN=C2SCc2cccnc2)cc1	-3.94%

Compound	inhibition
CCN(CC(=O)Nc1ccccc1OC)C(=O)COc1ccc2ccccc2c1	5.71%
O=C(COC(=O)c1cccs1)NC1CCCCC1	4.47%
COc1ccc(NC(=S)NNc2ccc([N+](=O)[O-])cc2S(=O)(=O)Nc2ccc(C)cc2C)cc1	5.53%
Cc1cc2cc(C(c3nnnn3Cc3ccco3)N3CCc4ccccc43)c(=O)[nH]c2cc1C (configuration not stated)	21.9%
CC(C)Cn1c(-c2ccncc2)n[nH]c1=S	-1.73%
Cc1ccc(Cn2ccc(NC(=O)c3noc4c3CCc3ccccc3-4)n2)cc1	8.24%
Cc1oc2cc(O)cc(O)c2c(=O)c1-c1ccc2c(c1)OCCCO2	-10.6%
COc1ccc([N+](=O)[O-])cc1/C=N/NC(=O)/C(=C\c1cccs1)NC(=O)c1ccccc1	4.13%
CC(=O)Nc1ccc(NC(=O)CSc2nc3nc(-c4cccs4)cc(C(F)(F)F)c3c(=O)[nH]2)cc1	13.8%
CCc1nnc(NS(=O)(=O)c2ccc(NC(=S)NC(=O)c3ccc(F)cc3)cc2)s1	22.7%
Cc1cccc(NC(=O)CSc2nc(-c3ccccc3)c(C#N)c(=O)[nH]2)c1C	14.7%
O=C(O)C(Oc1ccc2c3c(c(=O)oc2c1)CCC3)c1ccccc1 (configuration not stated)	24.2% (active)
O=C(CSc1nc2ccccc2o1)Nc1cc(C(F)(F)F)ccc1N1CCOCC1	8.71%
CCOc1cc(CNc2ccccc2)cc(Br)c1OCc1ccccc1F	6.06%
Cc1c(C)c2ccc(Oc3ccc([N+](=O)[O-])cc3C(F)(F)F)c(C)c2oc1=O	6.61%
CCC1=NN2C(=N)/C(=C\c3cccn3-c3ccc(Br)cc3)C(=O)N=C2S1	4.13%
COc1cccc(/C=N/n2c(-c3cccs3)n[nH]c2=S)c1	4.5%
CN(C)C(=O)N1CCCC(C(=O)NCCc2ccccc2)C1 (configuration not stated)	2.4%
O=C(CCCCn1c(=O)[nH]c2ccsc2c1=O)NCC1CCCO1 (configuration not stated)	-2.47%
COc1ccc(/C=N/NC(=O)c2ccccc2O)cc1Cn1cc([N+](=O)[O-])cn1	5.5%
COc1ccc(N2CCN(C(=O)CN3CCN(C(c4ccccc4)c4ccccc4)CC3)CC2)cc1	3.02%
COc1ccccc1N1CCN(C(=O)CSc2ccccc2)CC1	-1.68%
Cc1nc2ccc(Cl)cc2c(-c2ccccc2F)c1CC(=O)O	16.3%

Compound	inhibition
O=CN1N=C(c2ccccc2)CC1c1ccccc1[N+](=O)[O-] (configuration not stated)	0.38%
Cc1[nH]c2ccc(OC(=O)N3CCOCC3)cc2c1C(=O)OC(C)C	8.46%
O=C(NCc1ccccc1F)C1CCN(C(=O)c2sccc2-n2cccc2)CC1	3.14%
CCOc1cc(/C=C2/NC(=O)N(Cc3ccccc3F)C2=O)ccc1O	9.55%
CC(C)n1cc(/C=C2/SC(=O)N(CC(=O)N3CCCC3)C2=O)c2ccccc21	7.08%
CC(C)c1ccc(S(=O)(=O)N2CCN(C(=O)c3ccco3)CC2)cc1	0.71%
CC(C)N(C)C1CCN(C(=O)Nc2ccc(Cl)c(Cl)c2)CC1	6.97%
CC(C)[C@H](NC(=O)[C@H](CC(=O)O)NC(=O)[C@H](CCCCN)NC(=O)[C@@H](N)CCCN=C(N)N)C(=O)N[C@@H](Cc1ccc(O)cc1)C(=O)O (H-RKDVY-OH)	-1.63%
O=Cc1cn(CC(=O)N2CCc3ccccc32)c2ccccc12	2.93%
Cc1ccc(CNC(=O)CCc2ccc(S(=O)(=O)NCC(C)C)cc2)cc1	8.45%
O=C(O)c1ccc(-c2ccccn2)s1	0.37%
C/C(=N\O)c1cc(Cl)cc(Cl)c1O	10.5%
Cc1cccc(C)c1OCC(=O)NCc1nnc(SCC(=O)NC2CCCCC2)n1C	3.03%
Cc1ccc(C)n1NC(=O)c1ccc(O)cc1	17%
CCC(=O)c1ccc(N2CCN(S(=O)(=O)c3ccccc3)CC2)c(F)c1	-2.32%
Cc1ccc(SCCC(=O)Nc2ccccc2C(=O)N2CCOCC2)cc1	-3.27%
CCOC(=O)N(CC)OC(=O)Nc1ccc(Cl)cc1	2.39%
O=C(CCN1C(=O)/C(=C/c2ccc(F)cc2)SC1=S)NNC(=O)c1ccncc1	-9.67%
Clc1cccc(NC2=NCCC2)c1	0.77%
Cc1ccc(C(=O)N2CCN(S(=O)(=O)c3ccccc3)CC2)cc1	1.63%
Nc1ccnn1Cc1ccc(Br)s1	14.7%
Cn1cnnc1SCC(=O)Nc1ccc2nc(SCc3ccccc3F)sc2c1	-0.14%
O=C(NCc1ccccc1)C(c1ccc(F)cc1)N(Cc1ccc2c(c1)OCO2)C(=O)Cn1nnc(-c2cccs2)n1 (configuration not stated)	1.31%
